Compound activity as filed in PubChem.
RTF Ca sens inh = cardiac RTF calcium sensitivity inhibitors, primary screen, biochemical, IANBD-TnC fluorescence, EC70 calcium; AID 493244, 2011; 340,000 compounds, 0.12% hits; inhibition, % at 7.15 µM; Troponin I, cardiac muscle (Homo sapiens) + Troponin T, cardiac muscle (Homo sapiens) + …; IANBD-labeled cardiac RTF, Ca2+ fluorescence;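 active means inhibition above the mean inhibition of all tested compounds plus 3 SD, cut at about 17% in these data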;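 further: assay run at fixed EC70 calcium of 1.6 mM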
IDE inh = human IDE inhibitors in live cells, primary screen, fluorescence polarization, HEK cells, FAbetaB substrate | FAbetaB cleavage | inhibition, % at 5.59 µM | 320,000 compounds, 0.41% hits;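 active means percent inhibition above the average of all tested compounds plus 3 SD, set per screening campaign, cut at about 16% in these data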;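 further: IDE supplied by intact live HEK cells; FP after avidin binding of uncleaved biotin substrate so inhibition keeps polarization high; 0% = DMSO wells and 100% = 60 µM reference IDE inhibitor Ii1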
IDE cell activ = human IDE activators in live cells, primary screen, fluorescence polarization, HEK cells, FAbeta-B substrate. 340,000 compounds, 0.073% hits. FAbeta-B cleavage; 0% vehicle, 100% cell-free pure enzyme wells. Insulin-degrading enzyme (Homo sapiens), P14735. activation, % at 5.96 µM;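 active means activation above the mean of all tested compounds plus 3 SD, set per screening campaign, cut at about 17% in these data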
CRFR2-BP ag = agonists of CRF-BP/CRF-R2 complex, primary screen, cell-based, HEK293, calcium dye fluorescence, uHTS | activation, % at 13.2 µM | calcium dye fluorescence (FLIPR); percent of saturating CRF peptide response | 350,000 compounds, 0.46% hits | CRF-binding protein / CRF receptor 2 complex (human) | AID 588473, 2011;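 active means activation of at least 50%, plus an integration ratio under a set limit after plate pattern correction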;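 further: plate controls were neutral control wells without compound for no effect and CRF at EC100 for full effect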
RTF Ca sens act = cardiac RTF calcium sensitivity activators, primary screen, biochemical, IANBD-TnC fluorescence, EC20 calcium. Troponin I, cardiac muscle (Homo sapiens) + Troponin T, cardiac muscle (Homo sapiens) + …. IANBD-labeled TnC RTF fluorescence at EC20 calcium; 0% EC20 calcium, 100% full calcium. activation, % at 7.2 µM. 340,000 compounds, 0.24% hits. AID 493008, 2010;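 active means activation above the mean over all tested compounds plus 3 SD, cut at about 30% in these data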;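 further: rise in fluorescence read as greater calcium sensitivity of cardiac thin filaments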
TPT1 inh = Candida albicans TPT1 enzyme inhibitors, primary screen, biochemical, fluorescence polarization. AID 1962, 2009. inhibition, % at 5 µM. recombinant caTPT1, FP RNA substrate dephosphorylation. 300,000 compounds, 0.81% hits. tRNA 2'-phosphotransferase TPT1 (Candida albicans SC5314);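 active means inhibition above the mean of all tested compounds plus 3 SD, set per screening campaign, cut at about 24% in these data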;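 further: plate controls were DMSO alone for no effect and ferristatin control at 100 nM for full effect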
TPT1 inh confirm = Candida albicans TPT1 inhibitors, confirmation, biochemical, fluorescence polarization, triplicate; inhibition, % at 5 µM; recombinant caTPT1, RNase T1 coupled; AID 2149, 2009; 2,400 compounds, 74% hits; shares compounds with TPT1 inh;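 active means inhibition above the primary screen limit, the mean inhibition of all tested compounds plus 3 SD, cut at about 25% in these data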
RNase T1 inh = RNase T1 inhibitors, counter-screen for TPT1 inhibitor project, biochemical, fluorescence polarization. inhibition, % at 5 µM. AID 2153, 2009. RNase T1 cleavage, 1536-well. 2,400 compounds, 83% hits. shares compounds with TPT1 inh;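 active means inhibition above the solvent-only control well mean plus 3 SD, limit set per screening run, cut at about 23% in these data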;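 further: plate controls were DMSO wells with enzyme for no effect and wells without RNase T1 for full effect; inhibitors block cleavage so intact labeled substrate keeps polarization high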
IDE cell inh cf = human IDE inhibitors in live cells, confirmation, fluorescence polarization, HEK cells, FAbetaB substrate | shares compounds with IDE inh | FAbetaB cleavage | inhibition, % at 5.59 µM | 1,200 compounds, 51% hits;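 active means mean inhibition across triplicate wells above the cutoff set by the earlier primary insulin-degrading enzyme screen, cut at about 16% in these data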;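 further: 0% = DMSO wells and 100% = 60 µM reference IDE inhibitor Ii1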
HEK cytotox = cytotoxicity in HEK cells, cytotoxicity control for IDE inhibitor project, cell-based, luminescence | inhibition, % at 5.59 µM | shares compounds with IDE inh | AID 449730, 2010 | 1,200 compounds, 28% hits | HEK293 cytotoxicity, ATP luminescence; in the data active means inhibition above about 22%;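 further: 0% = vehicle wells and 100% = reference cytotoxic drug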
An asterisk follows results filed as active; x = no result shown; + = active, no number. Compounds with a hit are over-represented: about 1.5% of the library has one in this group of screens.

SMILES | RTF Ca sens inh | IDE inh | IDE cell activ | CRFR2-BP ag | RTF Ca sens act | TPT1 inh | TPT1 inh confirm | RNase T1 inh | IDE cell inh cf | HEK cytotox
CCOc1cc(/C=C/C(=O)c2ccc(OC)c(CN3CCOCC3)c2)cc(Br)c1O | -16 | 94* | -75 | 58* | 7 | 55* | 81* | 86* | 150* | 22*
O=C1N/C(=N\S(=O)(=O)Cc2ccccc2)S/C1=C/c1cc([N+](=O)[O-])ccc1O | -7 | 40* | -46 | 104* | 1 | 68* | 75* | 80* | 75* | 9
N#C/C(=C\c1ccc(N2CCOCC2)o1)C(=O)Nc1ccc(O)cc1 | x | 59* | x | 125* | x | + | 194* | 176* | 66* | 14
CN1C2CCC1/C(=C/c1cccn1C)C(=O)/C2=C\c1cccn1C | -290 | 44* | -43 | 237* | 367* | 121* | 123* | 117* | 72* | 19
COc1cccc(NC(=O)N2CCN(c3ccc(C(F)(F)F)cn3)CC2)c1 | 11 | 18* | -7 | -4 | -4 | -2 | x | x | 8 | 26*
C(=NN1CCCCCC1)c1ccc2c(c1)OCO2 | 3 | x | 5 | -2 | 5 | x | x | x | x | x
CC(=O)C1=C(C)NC(SCSc2ccccc2)=C(C#N)C1c1cccnc1 (stereo not given) | x | 21* | x | 0 | x | 5 | x | x | 13 | 13
CCN1C(=O)/C(=C/c2ccc(N3CCCC3)cc2)NC1=S | -181 | 124* | -152 | 258* | 151* | 150* | 154* | 142* | 158* | 23*
N#C/C(=C/c1ccc(N2CCCCCC2)o1)c1cccc(F)c1 | -35 | 2 | -21 | 2 | 26 | 160* | 177* | 163* | x | x
COc1ccccc1C(=O)N(Cc1ccc(Cl)cc1)C1CCS(=O)(=O)C1 (stereo not given) | -4 | -2 | -5 | 0 | 0 | 0 | x | x | x | x
N#C/C(=C/c1ccc(N2CCCCC2)o1)C(=O)Nc1ccc(Cl)cc1 | -110 | 71* | -72 | 155* | 41* | 187* | 192* | 174* | 64* | 34*
Cc1ccc(S(=O)(=O)N(C)C[C@H]2Oc3ncc(-c4ccccc4)cc3C(=O)N([C@@H](C)CO)C[C@@H]2C)cc1 | x | x | x | -3 | x | x | x | x | x | x
Cc1sc2ccc3sccc3c2[n+]1C | -2 | 20* | -23 | 1 | 1 | -3 | x | x | 4 | 5
COC(=O)c1ccc(/C=C(\C#N)c2nc3ccccc3s2)cc1 | -9 | 32* | 6 | 3 | -1 | 36* | 21 | 29* | -2 | 12
